Results reported in PubChem BioAssay (NCI).
The panel holds about 83,000 compounds, 20% with a hit somewhere; the sample as a whole holds those more often.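 Cell lines were cultured in 96-well plates, exposed to a single compound concentration, and assessed for percent growth 48 hours later.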 Calls of active or inactive are those of the source.

What follows are compounds tested on A549/ATCC NSCLC (assay: NCI-60 one-dose screen, 48 h (100 = growth as untreated, 0 = no growth, -100 = all killed)). Settings: 10 µM unless noted.
Protocol: Growth inhibition of the A549/ATCC human Non-Small Cell Lung tumor cell line is measured as a screen for anti-cancer activity. Cells are grown in 96 well plates and exposed to the test compound for 48 hours. Compounds are tested at a single concentration, which is 10^-5 M for most compounds. The reported endpoint is percent growth (GI% or GIPRCNT), where numbers from 0 - 100% represent growth inhibition, and numbers from -100% - 0 represent cell death. For example, a value of 40 represents 60% growth inhibition. A value of 0 means no net growth occurred over the course of the experiment. A value of -40 indicates 40% of cells at the beginning of the experiment died by the end of the experiment. A value of -100 means all cells are dead at the end of the experiment.
NCI-60 Human Tumor Cell Lines Screen was performed using the standard one-dose NCI protocol, which is described in more detail at https://dtp.cancer.gov/discovery_development/nci-60/default.htm.
Compounds with GIPRCNT values below 10 were considered active. Activity score was based on GIPRCNT using the following formula: […]
Score is 0 for GIPRCNT values of 100 or above, 50 for GIPRCNT values of 0, and 100 for GIPRCNT values of -100.

SMILES | growth
COc1ccc(C(=O)c2sc3nc(-c4ccccc4OC)ccc3c2N)cc1OC | 64.6% (inactive)
Oc1ccccc1N=Cc1c(O)ccc2ccccc12 | 95.4% (inactive)
O=C1C(=O)N(CCCCn2cc(CO)nn2)c2ccccc21 | 104% (inactive)
CC(C)[C@@H]1CC[C@]2(C(=O)NCCCCN=C(N)N)CC[C@]3(C)[C@H](CC[C@@H]4[C@@]5(C)CCC(=O)C(C)(C)[C@@H]5CC[C@]43C)[C@@H]12 | 80.9% (inactive)
C=C1C(=O)O[C@H]2[C@H]1CC/C(Cn1cc(Cn3ccc4cc(Cl)ccc43)nn1)=C\CC[C@@]1(C)O[C@@H]21 | 48.5% (inactive)
O=C(/C=C/c1ccc(B(O)O)cc1)/C=C/c1ccc(B(O)O)cc1 | 41.4% (inactive)
CC(=O)C1=C(O)C=C2Oc3c(C(=O)/C=C/c4cc(Cl)cc(Cl)c4)c(O)c(C)c(O)c3[C@]2(C)C1=O | -27.1% (active)
O=c1c2cccc3c(Nc4c(F)cccc4F)ccc(c32)c2nc3ccccc3n12 | 82.4% (inactive)
COc1nc2c(cc1S(=O)(=O)c1ccccc1)CCc1c-2cnn1-c1ccc(Cl)cc1 | 95.4% (inactive)
Cn1c2ccccc2c2c3[nH]c(=O)[nH]c(=O)c3c3c4ccccc4n(C)c3c21 | 24.3% (inactive)
COc1ccc(-c2cc(=O)[nH]c3c(OC)c4ccccc4c(OC)c23)cc1 | 23.6% (inactive)
Cc1cc(Nc2nc(N3CCOCC3)nc3ccccc23)n[nH]1 | 53.3% (inactive)
COc1cc2c(c(OC)c1OC)-c1ccc(N=NC(N)=S)c(=O)cc1[C@@H](NC(C)=O)CC2 | 15% (inactive)
CCOC(=O)CC(=O)c1c(C)cc(C)cc1C | 107% (inactive)
C[C@@H]1CCC2=C(CCC[C@]2(C)C(=O)O)[C@@]1(C)CCc1ccoc1 | 75.8% (inactive)
CCCCNP1(NCCCC)=NP(NCCCC)(NCCCC)=NP(NCCCC)(NCCCC)=NP(NCCCC)(NCCCC)=N1 | 0.875% (active)
NC1=CC(=O)C(=O)c2ccccc21 | 112% (inactive)
CC(=O)Oc1cc2cnc3c4cc(OC(C)=O)c(OC(C)=O)cc4ccc3c2cc1OC(C)=O | 25.5% (inactive)
CCCCCCCCCCCCCCCC(=O)OCC1OC(n2cnc3c(=S)nc(N)[nH]c32)C(OC(=O)CCCCCCCCCCCCCCC)C1OC(=O)CCCCCCCCCCCCCCC (stereo not given) | 74.3% (inactive)
C/C(=C(/c1ccc(O)cc1)c1ccc(OCCN(C)C)cc1)c1ccccc1 | 72.4% (inactive)

SMILES | growth
COc1ccc(C(=O)c2sc3nc4c(cc3c2N)CCCC4)cc1OC | 41.4% (inactive)
COCCCNc1nc(NC(=O)c2ccc(F)cc2C)cc(-c2cccnc2)n1 | 79.8% (inactive)
S=c1[nH]nc(CSc2ncnc3c2c(-c2ccccc2)cn3-c2ccc(Cl)cc2)o1 | 98.5% (inactive)
O=C1C[C@H](N2C(=O)c3ccccc3S2(=O)=O)C2CO[C@@H]1O2 | 89.1% (inactive)
O=C(O)c1cccc2c1-c1ccccc1C2=O | 101% (inactive)
CCCN(CCC)CN(CCC)CCC | 91.1% (inactive)
COc1ccc(-c2cnoc2-c2cc(OC)c3c(c2)OCCO3)cc1 | 18.6% (inactive)
C=C1CC2(OC1=O)C(=O)Nc1ccccc12 (stereo not given) | 100% (inactive)
O=C(CN1CCOCC1)Nc1ccc(Cn2nnc3c2C(=O)c2nnn(Cc4ccc(NC(=O)CN5CCOCC5)cc4)c2C3=O)cc1 | -11.9% (active)
O=C(/C=C/c1ccc(Cl)cc1)c1ccc(O)c(CN2CCN(c3cc4c(cc3F)c(=O)c(C(=O)O)cn4C3CC3)CC2)c1 | 50% (inactive)
Cc1cc(=O)oc2cc(Oc3nc(-c4cccs4)cn4c(-c5cccs5)cnc34)ccc12 | 58.5% (inactive)
CC(C)C1=C[C@@]23CC[C@@H]4[C@](C)(CCC[C@@]4(C)C(=O)OCC#CCN4CCCC4)[C@H]2C[C@@H]1[C@H]1C(=O)OC(=O)[C@H]13 | 98.4% (inactive)
O=C(CN1CCN(c2cc3c(cc2F)c(=O)c(C(=O)O)cn3C2CC2)CC1)Nc1nc(-c2ccc(Cl)cc2)cs1 | 11.4% (inactive)
COc1ncc(-c2ccc3ncnc(Nc4cccc(Cl)c4)c3c2)cc1NS(C)(=O)=O | 15.8% (inactive)
C/C(=C(/c1ccc(O)cc1)c1ccc(OCCN2CCCC2)cc1)c1ccccc1 | 48.7% (inactive)
C=C1CC[C@@H]2[C@](C)(COC(C)=O)[C@H](OC(C)=O)CC[C@@]2(C)[C@@H]1CC(Nc1ccc(S(=O)(=O)Nc2ccc(Cl)nn2)cc1)C1=CCOC1=O (stereo not given in full) | 61.6% (inactive)
Clc1ccc(-c2nnc(COc3ccccc3Cl)o2)cc1 | 58.3% (inactive)
C/C=C/C(N)=O | 106% (inactive)
COc1cc(C(=O)/C=C/c2c(C)n([O-])c3ccc(C)cc3[n+]2=O)cc(OC)c1OC | 85.8% (inactive)
O=C(O)c1cccnc1Br | 101% (inactive)
